Values joined by “and” are separate entries in the source; they are usually repeats but may differ in a detail not shown here. Equal values may be shown once. Records with an inconclusive call do not appear. A call without a number means that no potency is given here. A structure can be active in one record and inactive in another. Active and inactive are the calls of the source. Unless noted, the call rests on the fitted dose curve; in most records, active means well fitted curve in the direction sought with a large enough effect in the repeat runs; inconclusive means weak or mixed curves; inactive means no such curve, though single readings can be large; an effect the other way counts as inactive or inconclusive.
Assays:
[1] = biological target: Aryl hydrocarbon receptor (Homo sapiens) (UniProt P35869); test: qHTS assay to identify small molecule that activate the aryl hydrocarbon receptor (AhR) signaling pathway (AID 743085); further: nearly all actives have a fitted effect of over 15% in size; further: potency means the concentration at half of the fitted maximal effect;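 on activation: HG2L7.5c1 human HepG2 liver cells with stably integrated DRE-driven firefly reporter; series mostly up to about 70 µM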
Aryl hydrocarbon receptor (Homo sapiens), sequence (P35869 whole entry, looked up): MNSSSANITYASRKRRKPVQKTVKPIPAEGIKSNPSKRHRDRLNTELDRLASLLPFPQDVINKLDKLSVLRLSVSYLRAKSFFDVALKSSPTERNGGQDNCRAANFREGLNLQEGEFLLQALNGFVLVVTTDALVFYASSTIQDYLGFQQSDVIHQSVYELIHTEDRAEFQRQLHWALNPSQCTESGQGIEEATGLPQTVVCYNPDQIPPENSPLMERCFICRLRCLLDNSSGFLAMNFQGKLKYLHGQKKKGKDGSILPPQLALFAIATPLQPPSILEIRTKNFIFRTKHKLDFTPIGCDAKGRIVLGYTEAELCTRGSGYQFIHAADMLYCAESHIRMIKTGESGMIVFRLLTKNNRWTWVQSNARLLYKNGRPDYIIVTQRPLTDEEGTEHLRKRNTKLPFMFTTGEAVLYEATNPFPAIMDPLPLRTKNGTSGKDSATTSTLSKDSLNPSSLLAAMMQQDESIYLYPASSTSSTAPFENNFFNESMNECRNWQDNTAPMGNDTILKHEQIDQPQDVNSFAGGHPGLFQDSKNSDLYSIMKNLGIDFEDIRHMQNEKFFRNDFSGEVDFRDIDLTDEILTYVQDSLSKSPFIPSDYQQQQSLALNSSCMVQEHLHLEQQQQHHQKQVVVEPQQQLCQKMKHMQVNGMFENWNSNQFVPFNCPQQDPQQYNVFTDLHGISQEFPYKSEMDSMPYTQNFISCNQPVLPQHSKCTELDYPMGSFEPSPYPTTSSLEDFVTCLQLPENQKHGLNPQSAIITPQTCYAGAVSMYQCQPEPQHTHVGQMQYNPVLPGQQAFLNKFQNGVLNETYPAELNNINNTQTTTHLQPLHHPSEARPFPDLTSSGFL
Outline: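 Measured in HG2L7.5c1 cells: CellTiter-Fluor signal (30 min incubation, 37C) for viability, then luciferase luminescence (30 min, room temperature). Compound contact time was 24 h at 37C, following a 5 h pre-incubation.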

[2] = biological target: Peroxisome proliferator-activated receptor gamma (Homo sapiens) (UniProt P37231); test: qHTS assay to identify small molecule agonists of the peroxisome proliferator-activated receptor gamma (PPARg) signaling pathway (AID 743094; active means well fitted activation curve with a large enough effect in the signal ratio in the repeat runs, not every such curve was filed as active; the % refers to the signal ratio)
Peroxisome proliferator-activated receptor gamma (Homo sapiens), sequence (P37231 whole entry, looked up): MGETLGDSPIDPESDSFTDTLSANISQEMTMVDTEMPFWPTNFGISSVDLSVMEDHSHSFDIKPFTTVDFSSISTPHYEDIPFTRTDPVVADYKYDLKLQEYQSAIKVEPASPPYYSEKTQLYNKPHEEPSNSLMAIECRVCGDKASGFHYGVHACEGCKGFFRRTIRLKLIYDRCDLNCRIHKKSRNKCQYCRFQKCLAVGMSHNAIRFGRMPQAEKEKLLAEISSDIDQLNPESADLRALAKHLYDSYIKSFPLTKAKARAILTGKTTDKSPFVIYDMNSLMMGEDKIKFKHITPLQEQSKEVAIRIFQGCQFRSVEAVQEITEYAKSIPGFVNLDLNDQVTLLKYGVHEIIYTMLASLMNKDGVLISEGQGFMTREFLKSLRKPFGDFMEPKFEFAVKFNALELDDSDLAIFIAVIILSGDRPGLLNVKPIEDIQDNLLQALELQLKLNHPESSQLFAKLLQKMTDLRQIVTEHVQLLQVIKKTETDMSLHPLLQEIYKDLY
Outline: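 GeneBLAzer PPARg UAS-bla HEK293H cells were plated, rested 5 h, then exposed to compounds for 17 h at 37C. Beta-lactamase activity was read by LiveBLAzer B/G FRET substrate fluorescence after 1 h at room temperature.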

[3] = biological target: Peroxisome proliferator-activated receptor gamma (Homo sapiens) (UniProt P37231); test: qHTS assay to identify small molecule antagonists of the peroxisome proliferator-activated receptor gamma (PPARg) signaling pathway (AID 743191; calls by dose curve; further: series mostly up to about 63 µM; nearly all actives have a fitted effect of over 30% in size)
Outline: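 GeneBLAzer PPARg UAS-bla HEK293H cells, 5 h post-plating, exposed to compounds 17 h at 37C. LiveBLAzer B/G FRET substrate added for 1 h at room temperature; beta-lactamase reporter read by fluorescence intensity.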

[4] = qHTS assay to identify small molecule antagonists of the peroxisome proliferator-activated receptor gamma (PPARg) signaling pathway - cell viability counter screen (AID 743194); details: Potency: co-treated with 50 nM rosiglitazone unless noted; further: nearly all actives have a fitted effect of over 55% in size; further: potency means the concentration at half of the fitted maximal effect
Outline: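 Cytotoxicity counter screen in PPARg-bla HEK293H cells, same wells as reporter assay. Compounds plus 50 nM rosiglitazone (final) for 17 h at 37 C, then viability read by CellTiter-Glo luminescence.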

[5] = qHTS assay for small molecule agonists of the antioxidant response element (ARE) signaling pathway (AID 743202; active means well fitted activation curve with a large enough effect in the signal ratio in the repeat runs, not every such curve was filed as active; the % refers to the signal ratio; further: potency means the concentration at half of the fitted maximal effect)
Outline: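 ARE-bla HepG2 cells (beta-lactamase reporter under the antioxidant response element), plated 5 hours, then exposed to compounds 16 hours at 37 C. LiveBLAzer B/G FRET substrate added for 2 hours at room temperature; fluorescence intensity read.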

[6] = qHTS assay for small molecule agonists of the antioxidant response element (ARE) signaling pathway - cell viability counter screen (AID 743203; calls by dose curve; further: nearly all actives have a fitted effect of over 55% in size; further: potency means the concentration at half of the fitted maximal effect)
Outline: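 ARE-bla HepG2 cells were plated, rested 5 h at 37C/5% CO2, then exposed to compounds in DMSO for 16 h. Viability was read as CellTiter-Glo luminescence after 30 min at room temperature, in the same wells as the ARE screen.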

[7] = qHTS assay for small molecule activators of the heat shock response signaling pathway - cell viability counter screen (AID 743209); further: nearly all actives have a fitted effect of over 50% in size; further: potency means the concentration at half of the fitted maximal effect
Outline: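 HSE-bla HeLa cells plated overnight, then exposed to Tox21 compounds (23 nL in DMSO) for 5 h at 37 C. After the bla reporter read, CellTiter-Glo was added in the same wells and luminescence read after 30 min at room temperature.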

[8] = qHTS assay for small molecule activators of the heat shock response signaling pathway (AID 743210; active means well fitted activation curve with a large enough effect in the signal ratio in the repeat runs, with a control signal flat, not every such curve was filed as active; the % refers to the signal ratio; further: series mostly up to about 63 µM)
Outline: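 HSE-bla HeLa cells (beta-lactamase reporter under heat shock response elements), plated overnight, then exposed to compounds 5 h at 37 C; LiveBLAzer B/G FRET substrate added, 2.5 h at room temperature, fluorescence intensity read.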

[9] = qHTS assay to identify small molecule that activate the aryl hydrocarbon receptor (AhR) signaling pathway - cell viability counter screen (AID 743086);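 further: HepG2 liver cells carrying the AhR DRE luciferase reporter; series mostly up to about 70 µM; nearly all actives have a fitted effect of over 45% in size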
Outline: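 HepG2-AhR-luc (HG2L7.5c1) cells, 4000/well, treated 24 h at 37 C with compound; viability measured as CellTiter-Fluor fluorescence after 30 min in the same wells as the luciferase read.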

[10] = qHTS assay to identify small molecule agonists of the peroxisome proliferator-activated receptor delta (PPARd) signaling pathway - cell viability counter screen (AID 743211); further: nearly all actives have a fitted effect of over 55% in size; further: potency means the concentration at half of the fitted maximal effect
Outline: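 Following 5 h plating at 37 C and 5% CO2, PPARd UAS-bla HEK293H cells took up test compounds for 17 h. Viability was quantified by luminescence 30 min after CellTiter-Glo addition at room temperature.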

Row | Structure (SMILES) | Potency [1] | outcome [2] | Potency [3] | Potency [4] | Potency [5] | Potency [6] | Potency [7] | outcome [8] | Potency [9] | Potency [10]
1 | CNC | inactive | inactive | inactive | inactive | inactive | inactive | inactive | inactive |  | 
2 | CCC(=O)C(CC(C)N(C)C)(c1ccccc1)c1ccccc1 (configuration not stated) | inactive | inactive | inactive | inactive |  | inactive | inactive | inactive | inactive | 
3 | COc1ccccc1N | 54.4 µM (active) and inactive | inactive | inactive | inactive | inactive | inactive | inactive | inactive | inactive | inactive
4 | O=C(O)c1ccccc1O |  |  |  | inactive | inactive | inactive | inactive |  | inactive | inactive
5 | CCCCn1cc[n+](C)c1 | inactive |  |  | inactive | inactive | inactive | inactive |  |  | inactive
6 | CCCC[n+]1ccc(C)cc1 |  |  |  | inactive and 48.7 µM [setting not given] (active) | 3.91 µM (active) and 4.33 µM (active) and inactive | inactive | 54.7 µM (active) and inactive | inactive | inactive | inactive and 48.7 µM (active)
7 | CCCC[N+]1(C)CCCCC1 | inactive |  |  | inactive | inactive | inactive | inactive |  |  | 
8 | O=C(O)c1nc(Cl)ccc1Cl | 22.4 µM (active) and inactive |  |  | inactive | inactive | inactive | inactive | inactive |  | inactive
9 | CCCCCCCCCCCC(=O)O |  |  |  | inactive | inactive | inactive | inactive |  |  | 
10 | O=[N+]([O-])O | inactive |  |  | inactive | inactive | inactive | inactive |  |  | 
11 | CCCCn1cc[n+](C)c1C | inactive |  |  | inactive | 60.8 µM (active) and 54.7 µM (active) and 61.6 µM (active) | inactive | inactive | inactive |  | 
12 | CCCn1cc[n+](C)c1 |  | inactive | inactive | inactive | inactive | inactive | inactive | inactive |  | inactive
13 | CCCCCCCCn1cc[n+](C)c1 | inactive |  |  | inactive | 4.32 µM (active) and 5.49 µM (active) | inactive | inactive | inactive |  | 
14 | CCCC[n+]1cccc(C)c1 | inactive |  |  | inactive | 60.9 µM (active) and inactive | inactive | inactive | inactive |  | 
15 | CCC[N+]1(C)CCCC1 |  |  |  | inactive | inactive | inactive | inactive | inactive |  | 
16 | CCOP(=S)(OCC)Oc1ccc2c(C)c(Cl)c(=O)oc2c1 | 596 nM (active) and 98 nM (active) | inactive |  | inactive | inactive | inactive | inactive | inactive |  | 
17 | Cc1cc(-c2ccc(N)c(C)c2)ccc1N |  | inactive | inactive | inactive | 8.73 µM (active) | inactive | inactive | inactive |  | 
18 | C=CCOC(Cn1ccnc1)c1ccc(Cl)cc1Cl (configuration not stated) |  | inactive | inactive | inactive |  | inactive | inactive |  |  | 

Row | Structure (SMILES) | Potency [1] | outcome [2] | Potency [3] | Potency [4] | Potency [5] | Potency [6] | Potency [7] | outcome [8] | Potency [9] | Potency [10]
19 | O=C(O)CCl |  | inactive | inactive | inactive | inactive | inactive | inactive | inactive | inactive | inactive
20 | CCCCCCCCCCCCOS(=O)(=O)O |  |  |  | inactive | inactive | inactive | inactive |  |  | 
21 | CCCCCCCCCCCCn1cc[n+](C)c1 |  |  |  |  | inactive |  |  | inactive |  | 
22 | CC(=O)O | inactive |  |  | inactive | inactive | inactive | inactive |  |  | 
23 | C[N+](C)(C)Cc1ccccc1 | inactive | inactive |  | inactive | inactive | inactive | inactive |  |  | inactive
24 | CC[n+]1ccccc1 |  | inactive | inactive | inactive | inactive and 2.71 µM (active) | inactive | inactive |  |  | inactive
25 | COc1ccc(N)cc1 | 60.1 µM (active) and inactive and 30.6 µM (active) | inactive |  | inactive | inactive | inactive | inactive | inactive |  | 
26 | Oc1cccc2cccnc12 |  |  |  | inactive | 6.14 µM (active) and 25.9 µM (active) and inactive | inactive and 4.33 µM (active) | 876 nM (active) and inactive and 710 nM (active) | inactive |  | 414 nM (active) and 155 nM (active) and inactive
27 | O=C(O)C(Cl)(Cl)Cl |  | inactive | inactive | inactive | inactive | inactive | inactive | inactive |  | inactive
28 | CCCCCCCCCCCCCCCCn1cc[n+](C)c1 | inactive | inactive | inactive |  |  |  |  | inactive |  | 
29 | CCCCCC[n+]1ccccc1 | inactive |  |  | inactive | 43.2 µM (active) and inactive and 17.2 µM (active) | inactive | inactive | inactive |  | 
30 | O=C(O)COc1ccc(Cl)cc1Cl |  |  |  | inactive | inactive | inactive | inactive |  | inactive | 
31 | CC(=O)[O][Hg][c]1ccccc1 | inactive |  |  | 686 nM (active) and 309 nM (active) and 1.88 µM (active) |  | 762 nM (active) and 433 nM (active) and 1.19 µM (active) | 1.22 µM (active) and 1.1 µM (active) and 2.11 µM (active) |  |  | 
32 | C[C@]12CCC(=O)C=C1CC[C@@H]1[C@@H]2CC[C@]2(C)C(=O)CC[C@@H]12 | inactive | inactive |  | inactive |  | inactive | inactive | inactive |  | inactive
33 | CCCC[N+]1(C)CCCC1 |  |  |  | inactive | inactive | inactive | inactive | inactive | inactive | 
34 | CCC[N+]1(C)CCCCC1 | inactive |  |  | inactive | inactive | inactive | inactive | inactive |  | 
35 | CCCC[n+]1ccccc1C |  |  |  | inactive |  | inactive | inactive | inactive | inactive | 
36 | Nc1ccccc1 |  | inactive | inactive | inactive | inactive | inactive | inactive | inactive |  | inactive

— PubChem BioAssay (Tox21)
